# “And” between values parts separate entries of the source, which are not always exact repeats. Equal values may be shown once. Inconclusive results are not listed. The source made the active and inactive calls. Calls come from the whole dose curve; as a rule, active = well fitted curve in the direction sought with a large enough effect; inconclusive = small, poorly fitted or top-dose-only effect, or another doubt; inactive = no such curve, though single readings can be large; an effect the other way counts as inactive or inconclusive.
# Columns and labels:
# [1] = Viability qHTS for spleen associated tyrosine kinase inhibitor (SYKi) drug resistant MV4-11 cells (AID 1963824); conditions: SYKi-resistant MV4-11 viability, CellTiter-Glo, 72 h; series mostly up to 45 µM; note: nearly all actives have a fitted effect of over 35% in size; note: potency is the fitted concentration of half-maximal effect
# How it was run: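 CellTiter-Glo luminescence, read 10 min after reagent addition, reports viability after a 72 hr compound exposure. Cells are an MV4-11 line made resistant to SYK inhibition, seeded at 500 per well onto compound-containing plates.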
# [2] = Quantitative highthroughput screen to assess conditional lethalithy of P12 Ichikawa cells grown in RPMI1640 with dialyzed fetal bovine serum (RPMI+ds) (AID 1963880); conditions: ATP luminescence, 48 h; Potency: P12-Ichikawa viability; series mostly up to 45.8 µM;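 note: 100% = DMSO wells and 0% = empty wells on each plate; nearly all actives have a fitted effect of over 35% in size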
# How it was run: (§1)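 Each medium arm—HPLM with 10% dialyzed FBS, or RPMI1640 with 5 mM glucose and 10% untreated or dialyzed FBS—was screened against an 11-point, 3-fold compound titration for 48 h at 37 °C, with CellTiter-Glo luminescence as endpoint.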
# [3] = Cellular viability qHTS for adrenocortical cancer (ACC) cell line SW-13 (AID 1963989); conditions: SW-13 ACC cells viability, CellTiter-Glo, 48 h; activity (max response): stronger effect = lower value; note: nearly all actives have a fitted effect of over 65% in size; note: potency is the fitted concentration of half-maximal effect;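 for activity (max response): cells grown in serum-free medium with ITS supplement; % is set by controls: 0 for no effect and ±100 for the full control effect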
# How it was run: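 Viability was read as CellTiter-Glo luminescence after 48 h compound treatment (up to 46 uM final) of SW-13 cells grown serum-free; titration curves were fit with a four-parameter logistic model to give IC50 and efficacy.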
# [4] = Quantitative highthroughput screen to assess conditional lethalithy of P12 Ichikawa cells grown in Human Plasma-Like Medium with dialyzed fetal bovine serum (HPLM+ds) (AID 1963879); conditions: ATP luminescence, 48 h; Potency: viability; series mostly up to 45.8 µM; note: nearly all actives have a fitted effect of over 35% in size; note: potency is the fitted concentration of half-maximal effect
# How it was run: as §1
# [5] = Quantitative highthroughput screen to assess conditional lethalithy of SEM cells grown in Human Plasma-Like Medium with dialyzed fetal bovine serum (HPLM+ds) (AID 1963882); conditions: SEM B-ALL cells in HPLM+ds, CellTiter-Glo viability, 48 h; series mostly up to 45.8 µM; note: nearly all actives have a fitted effect of over 35% in size
# How it was run: as §1
# [6] = Quantitative highthroughput screen to assess conditional lethalithy of SEM cells grown in RPMI1640 with unreated serum (RPMI+s) (AID 1963883); conditions: SEM B-ALL cells, CellTiter-Glo viability, 48 h; series mostly up to 45.8 µM; note: nearly all actives have a fitted effect of over 35% in size; note: potency is the fitted concentration of half-maximal effect;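 for Viability: 100% = DMSO wells and 0% = empty wells without cells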
# How it was run: as §1
# [7] = Quantitative highthroughput screen to assess conditional lethalithy of SEM cells grown in RPMI1640 with dialyzed fetal bovine serum (RPMI+ds) (AID 1963884); conditions: SEM B-ALL cells, RPMI+dialyzed FBS, CellTiter-Glo viability, 48 h; series mostly up to 45.8 µM; note: nearly all actives have a fitted effect of over 35% in size; note: potency is the fitted concentration of half-maximal effect;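 for Viability: 100% = DMSO control wells and 0% = empty wells without cells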
# How it was run: as §1
# [8] = Cellular viability qHTS for adrenocortical cancer (ACC) cell line NCI-H295R (AID 1963990); conditions: CellTiter-Glo ATP luminescence, 48 h; series mostly up to 46.1 µM;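 note: 0% = DMSO only wells and -100% = full killing with cytotoxic reference compound; nearly all actives have a fitted effect of over 60% in size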
# How it was run: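 CellTiter-Glo ATP luminescence, read 48 h after compound addition, measured viability of NCI-H295R adrenocortical cells grown serum-free with ITS. Final concentrations spanned up to 46 uM. Data normalized to DMSO and doxorubicin, fitted for IC50 and maximal response.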
# [9] = Quantitative highthroughput screen to assess conditional lethalithy of P12 Ichikawa cells grown in RPMI1640 with untreated serum (RPMI+s) (AID 1963881); conditions: ATP luminescence, 48 h; Potency: viability; series mostly up to 45.8 µM
# How it was run: as §1
smiles,measurement,setting,value
CCNC(=O)Nc1ccc2ncc(Nc3ccc(C)cc3)nc2n1,Potency,[1],inactive
same,Potency,[2],inactive
C[C@H]1C[C@@H](n2c(Nc3ccc(OC(F)(F)F)cc3)nc3cc(CCC(=O)O)ccc32)CC(C)(C)C1,Potency,[1],10.5 µM (active)
same,activity (max response),[3],-13.1% (inactive)
O=C(O)CCCCC(CCSCc1ccccc1)SCc1ccccc1 (stereo not given),Potency,[1],13.2 µM (active)
same,Potency,[4],14.8 µM (active)
same,Potency,[5],inactive
same,Potency,[6],inactive
same,Potency,[7],inactive
COc1ccccc1[C@H](c1cccc2ccccc12)[C@@](C)(C#N)C(=O)N1CCC(c2cccc(C(F)(F)F)c2)CC1,Potency,[1],8.33 µM (active)
same,Potency,[4],16.6 µM (active)
same,activity (max response),[3],-5.9% (inactive)
Cc1ccc2nc(NC(=O)CSc3nc4c(c(=O)n3-c3ccccc3)SCC4)sc2c1,Potency,[1],inactive
same,Potency,[6],16.6 µM (active)
same,Potency,[7],20.9 µM (active)
same,activity (max response),[3],-6.8% (inactive)
same,Potency,[8],inactive
CCOC(=O)[C@@]1(CCCCCCOc2ccc(Cl)cc2)CO1,Potency,[1],20.9 µM (active)
same,Potency,[6],11.7 µM (active)
CC(=O)NS(=O)(=O)c1ccc(N)cc1,Potency,[1],inactive
same,activity (max response),[3],4.13% (inactive)
CN(C)c1ccccc1CN1CCCN(Cc2ccccc2N(C)C)C1c1ccncc1,Potency,[1],7.42 µM (active)
same,Potency,[4],inactive
same,Potency,[2],inactive
same,Potency,[9],inactive
same,Potency,[5],inactive
same,Potency,[3],28.2 µM (active)
COc1ccc(-c2cc(C(O)C3CCCCN3)c3ccccc3n2)cc1 (stereo not given),Potency,[1],1.66 µM (active)
same,Potency,[3],28.2 µM (active)
COc1cc2ncnc(Nc3ccc(O)c(Br)c3)c2cc1OC,Potency,[1],1.64 µM (active) and 1.66 µM (active)
same,Potency,[3],3.55 µM (active)
CC(C)(C)C[C@H]1N[C@@H](C(=O)NC2CCC(O)CC2)[C@H](c2cccc(Cl)c2F)[C@@]12C(=O)Nc1cc(Cl)ccc12 (stereo not given in full),Potency,[1],6.61 µM (active)
same,Potency,[3],25.1 µM (active)
C=C1CCC2[C@](C)(CO)C(O)CC[C@]2(C)C1C/C=C1/C(=O)OCC1O (stereo not given in full),Potency,[1],2.63 µM (active)
same,Potency,[3],25.1 µM (active)
COc1ccc(S(=O)(=O)N2c3ccc(Cl)cc3[C@@](O)(c3ccccc3Cl)[C@H]2C(=O)N2CCC[C@@H]2C(N)=O)cc1OC,Potency,[1],16.8 µM (active)
same,activity (max response),[3],-24.3% (inactive)
O=Cc1ccccc1C=O,Potency,[1],inactive
same,activity (max response),[3],0.792% (inactive)
C[C@@H]1CN(CC(=O)Nc2ccc3c(c2)Cc2cccc(-c4cc(=O)cc(N5CCOCC5)o4)c2S3)C[C@H](C)O1,Potency,[1],4.68 µM (active)
same,Potency,[3],28.2 µM (active)
CC[C@H](C)C(=O)O[C@H]1CCC=C2C=C[C@H](C)[C@H](CC[C@@H]3C[C@@H](O)CC(=O)O3)[C@H]21,Potency,[1],4.68 µM (active)
same,activity (max response),[3],-23.7% (inactive)
Nc1nc(F)nc2c1ncn2C1OC(COP(=O)(O)O)C(O)C1O (stereo not given),Potency,[1],14.8 µM (active)
same,activity (max response),[3],-0.687% (inactive)
CN[C@@H](C)C(=O)N[C@@H]1C(=O)N(Cc2c(C)ccc3ccccc23)c2ccc(C#N)cc2N(C(C)=O)[C@H]1C,Potency,[1],13.2 µM (active)
same,activity (max response),[3],3.96% (inactive)
O=C(NO)C1(CS(=O)(=O)c2ccc(Oc3ccc(Cl)cc3)cc2)CCOCC1,Potency,[1],16.6 µM (active)
same,Potency,[3],25.1 µM (active)
COc1cc(OC)c2c(=O)[nH]c(-c3cc(C)c(OCCO)c(C)c3)nc2c1,Potency,[1],13 µM (active) and 9.34 µM (active)
same,activity (max response),[3],-6.15% (inactive)
CCC(C(=O)OCCN(CC)CC)c1ccccc1 (stereo not given),Potency,[1],inactive
same,activity (max response),[3],4.88% (inactive)
C=CC(=O)N[C@H]1CN(c2nc(Nc3cn(C)nc3OC)c3ncn(C)c3n2)C[C@@H]1F,Potency,[1],18.6 µM (active)
same,Potency,[3],0.199 µM (active)
